# Assay results taken from PubChem BioAssay AID504332 (National Center for Advancing Translational Sciences (NCATS), 2011).
# The whole screen tested about 350,000 compounds, of which about 31,000 (8.9%) were called active. Inconclusive results (about 15%) are left out. The full list was thinned out, with actives kept by preference. Values without a mark were called inactive. Calls follow the shape of the dose curve; as a rule, active = well fitted inhibition curve with a large enough effect; inconclusive = small, poorly fitted or top-dose-only effect; inactive = no such curve, though single readings can be large or run the other way.
# Biological target: Histone-lysine N-methyltransferase EHMT2 (Homo sapiens) (UniProt Q96KQ7)
# Test: qHTS Assay for Inhibitors of Histone Lysine Methyltransferase G9a; also: nearly all actives have a fitted effect of over 75% in size
# Conditions: G9a H3K9 monomethylation, AlphaScreen, 2 h; series mostly up to 59 µM; activity, negative = inhibition: at the top concentration
# In short: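 AlphaScreen read-out: biotin-H3K9 peptide (500 nM) methylation by 20 nM enzyme with 20 uM SAM, 2 h at room temperature after 15 min compound preincubation; anti-monomethyl H3K9 antibody plus donor/acceptor beads, 10 min dark.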
# % is scaled to controls: 0 for no effect and ±100 for the full control effect; potency is read from the fitted curve at half-maximal effect.
# Chain of Histone-lysine N-methyltransferase EHMT2 (Homo sapiens) (Q96KQ7 913-1193 limits assumed): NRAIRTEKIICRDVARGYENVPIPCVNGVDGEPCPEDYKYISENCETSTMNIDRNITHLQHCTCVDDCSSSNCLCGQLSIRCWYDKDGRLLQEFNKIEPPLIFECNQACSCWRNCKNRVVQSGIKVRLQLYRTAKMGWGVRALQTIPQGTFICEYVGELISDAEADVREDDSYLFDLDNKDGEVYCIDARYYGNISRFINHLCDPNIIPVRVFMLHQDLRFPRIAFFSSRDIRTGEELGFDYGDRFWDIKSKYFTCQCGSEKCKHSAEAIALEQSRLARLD
Compound,"activity, negative = inhibition",Potency
Cc1nc(-c2ccccc2)sc1-c1nnc(C2CC2)o1,103% [at 102 µM],–
CCOC(=O)C1CCN(c2ccc(C(=O)O)cc2[N+](=O)[O-])CC1,-4.88%,–
O=C(COc1ccc(Cl)cc1)NC(=S)Nc1ccccc1N1CCOCC1,1.64% [at 102 µM],–
CC(C)CCN1CCC(C)(NC(=O)c2ccccc2)C1=O (stereo not given),-0.393% [at 0.501 µM],–
Brc1ccc(-c2nn[nH]n2)cc1,9.86% [at 102 µM],–
N#CC1=C(N)Oc2c(sc3ccccc23)C1c1ccco1 (stereo not given),–,39.8 µM (active)
COc1ccc(CNC(=O)CC2Oc3ccc(C)cc3NC2=O)cc1 (stereo not given),7.92%,–
CC(C)(C)OC(=O)N[C@H](C(=O)OC(C)(C)C)c1ccc(Br)cc1,2.34% [at 0.501 µM],–
CCn1nc(C(=O)Nc2ccc(N3CCOCC3)cc2)c2ccccc2c1=O,17.9% [at 12.7 µM],–
Cc1[nH]n(-c2ccccc2)c(=O)c1N=Nc1ccccc1C(=O)N1CCCCC1,-2.74%,–
CC(C)NC(=S)N1CCN(S(C)(=O)=O)CC1,11.9%,–
CCN(CCCNC(=O)Cn1ncc2c3ccccc3n(C)c2c1=O)Cc1ccccc1,1.37%,–
COC(=O)c1ccc(NC(=O)CCc2c(C)nc3c(c(C)nn3-c3ccc(C)cc3)c2C)cc1,-1.18%,–
C#CC(C)(CC)NC(=O)Cn1nnc(-c2ccc(OCc3c(F)cccc3Cl)cc2)n1 (stereo not given),-5.54%,–
CCCCC(CC)CNC(=O)C(=O)C1C(=O)Nc2ccccc21 (stereo not given),–,44.7 µM (active)
CCOC(=O)c1sc(NC(=O)CSc2ncccn2)c(C#N)c1C,-13.3% [at 12.7 µM],–
Cc1ccc2c(c1)-c1c(cnn1CC(=O)Nc1ccccc1C#N)CO2,19%,–
CC(NC(=O)c1ccccc1F)c1cccc2ccccc12 (stereo not given),0% [at 2.33 µM],–
COc1ccc(-c2[nH]c3c(c2-c2c(-n4cccc4)n(C)c(=O)n(C)c2=O)c(=O)n(C)c(=O)n3C)cc1,2.53%,–
CCOc1ccccc1NC(=O)c1ccc2c(c1)CCN2S(=O)(=O)c1ccc(C)cc1,4.28%,–
Cc1cccn2c(=O)c(C(=O)NC(C)c3ccccc3)cnc12 (stereo not given),15.6%,–
COC(=O)c1ccccc1OCC(=O)N1CCN(c2ccc(Cl)cc2)CC1,3.66% [at 12.7 µM],–
COc1ccc(NC(=O)CSc2nc3ccccc3c(=O)n2C)cc1,7.85% [at 0.501 µM],–
O=c1c2ccccc2nc2n1C(CSCc1cccc(C(F)(F)F)c1)CS2 (stereo not given),-8.59% [at 102 µM],–
O=C(CN1CCSc2ccccc21)N1CCN(c2ccccc2)CC1,-30.2%,–

Compound,"activity, negative = inhibition",Potency
C=CCSc1ccc(S(=O)(=O)N2CCN(C)CC2)cn1,-18.7%,–
CC(=O)c1sc(NC(=O)CCN2C(=O)C3CC=CCC3C2=O)nc1-c1ccccc1 (stereo not given),-8.89% [at 2.33 µM],–
O=C(COC(=O)Cn1cnc2ccccc21)Nc1cccc2c1C(=O)c1ccccc1C2=O,–,12.6 µM (active)
COc1ccc(Nc2ncnc3ccc(Br)cc23)c(OC)c1,29.9% [at 102 µM],–
CCNC(=O)N1CCN(S(=O)(=O)c2ccc3c(c2)OCCCO3)CC1,-26.7% [at 2.33 µM],–
COc1ccc(-c2onc(C)c2C)cc1S(=O)(=O)NCC1CCN(Cc2cccc(F)c2)CC1,1.76%,–
Nc1ccc2c3c(cccc13)C(=O)NC2=O,29.3% [at 12.7 µM],–
CCCOc1ccc(-c2cccc(NS(=O)(=O)c3ccccc3)c2)nn1,-0.99%,–
Cc1nc2nc3c(cn2n1)C(=O)CC(c1ccccc1)C3 (stereo not given),–,56.2 µM (active)
O=C(N/N=C/c1cccc(Br)c1)c1ccc(N2CCCC2=O)cc1,–,79.4 µM (active)
CCOc1ccc2nc(NCCNC(=O)C(C)(C)C)c(C)cc2c1,13.8% [at 102 µM],–
COc1ccc(N2CCN(Cc3ccc(Br)s3)CC2)cc1,–,3.16 µM (active)
Cn1c(C(=O)N2CCCC(C(=O)NCc3ccccc3)C2)cc2sccc21 (stereo not given),-0.912%,–
COC(=O)c1ccc(Sc2ccc(F)cc2)c(N)c1,–,28.2 µM (active)
CC12CCC(=O)N1C(C(=O)Nc1ccc(F)c(F)c1F)CS2 (stereo not given),13.3% [at 12.7 µM],–
CCN(CC)CCn1c2c(c(SCC(=O)Nc3nc4ccccc4s3)nc1=O)CCCC2,5.88% [at 0.501 µM],–
CN(C)S(=O)(=O)c1cccc(NC(=O)COC(=O)/C=C/c2cccs2)c1,6.05% [at 102 µM],–
COC(=O)c1cc(Cl)c(NC(=O)c2ccco2)cc1OC,13.8%,–
COc1ccc(Cc2nc3ccc(C(=O)NCc4ccc(OC)cc4OC)cc3o2)cc1,3.04%,–
Cc1nc(-c2ccc(F)cc2)c(CC(=O)Nc2cccc(S(=O)(=O)N3CCOCC3)c2)s1,9.73% [at 0.501 µM],–
CN(C)S(=O)(=O)N1CCN(c2ccc([N+](=O)[O-])cc2)CC1,-2.69% [at 102 µM],–
CCc1nnc(NC(=O)c2cc(S(=O)(=O)N3CCCCC3)ccc2C)s1,-44.8%,–
CCOc1ccc(S(=O)(=O)Nc2ccc(C(=O)NCCCN3CCCC3=O)cc2)cc1,12.9%,–
O=C1/C(=C\Nc2ccccc2)CCN1c1ncccn1,–,50.1 µM (active)
CC(C)c1ccc(OCC(=O)N(Cc2ccc(N(C)C)cc2)C2CCS(=O)(=O)C2)cc1 (stereo not given),–,12.6 µM (active)
